Measurements as given in PubChem BioAssay.
The source made the active and inactive calls.

Legend:
[1] = small molecules captured by biotinylated probe aFSTL3 – biochemical, small-molecule microarray, fluorescence 635/667, stem cell growth factor project, primary screen (AID 1064); details: higher = more signal;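 note: measures binding of the biotinylated anti-FSTL3 antibody to printed compounds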
[2] = binders from COS7 lysate, DM2A8 probe, primary screen, torsin A project, cell lysate, small-molecule microarray, fluorescence 635/667 (AID 1065); details: higher = more signal, COS7 lysate expressing mutant human TOR1A
[3] = small molecules captured by biotinylated probe aFGF2 – biochemical, small-molecule microarray, fluorescence 635/667, stem cell growth factor project, primary screen (AID 1067); details: higher = more signal;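 note: measures binding of biotinylated aFGF2 protein to printed compounds on slides; z-score merges feature fluorescence and signal-to-noise across triplicate slides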
[4] = small molecules captured by biotinylated probe aFGF10 – biochemical, small-molecule microarray, fluorescence 635/667, stem cell growth factor project, primary screen (AID 1071); details: higher = more signal;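 note: score merges 667 nm spot intensity and signal to noise from triplicate slides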
[5] = biological target: Neurogenic locus notch homolog protein 2 (Homo sapiens) (UniProt Q04721); assay: small molecules binding Notch2 protein – biochemical, small-molecule microarray, 635 nm fluorescence, stem cell growth factors, primary screen (AID 1073); details: higher = more signal
[6] = biological target: Pro-neuregulin-1, membrane-bound isoform (Homo sapiens) (UniProt Q02297); assay: small molecules binding neuregulin-1 protein – biochemical, small-molecule microarray, fluorescence 635/667, psychiatric disease protein project, primary screen (AID 1075); details: NRG1 binding, 635 nm fluorescence, higher = more signal;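 note: score combines 667 nm spot fluorescence with signal to noise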
[7] = test system: Neuregulin-1 EGF-like domain; assay: small molecules binding NRG1 EGF domain – biochemical, small-molecule microarray, 635 nm fluorescence, primary screen (AID 1081); details: higher = more signal;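 note: binding of the protein to compounds printed on small-molecule microarray slides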
[8] = FRG1 expression reporter modulators in myotubes – cell-based, C2C12 myotubes, firefly/Renilla luciferase, luminescence, FRG1 inhibition for FSHD, primary screen (AID 1084); details: FRG1 promoter luciferase, higher = more signal, called active from +8 up or from −8 down
[9] = small molecules captured by biotinylated probe aFST – biochemical, small-molecule microarray, fluorescence 635/667, stem cell growth factor project, primary screen (AID 1086); details: higher = more signal;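 note: score merges 667 nm fluorescence with signal-to-noise of each printed compound spot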
[10] = binders of probe aHhip on microarray, primary screen, stem cell growth factor project, biochemical, small-molecule microarray, fluorescence 635/667 (AID 1087); details: higher = more signal;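 note: score merges spot fluorescence at 667nm with spot signal to noise ratio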

Sequence of Pro-neuregulin-1, membrane-bound isoform (Homo sapiens) (Q02297 whole entry, looked up, the tested form may be a part, canonical isoform): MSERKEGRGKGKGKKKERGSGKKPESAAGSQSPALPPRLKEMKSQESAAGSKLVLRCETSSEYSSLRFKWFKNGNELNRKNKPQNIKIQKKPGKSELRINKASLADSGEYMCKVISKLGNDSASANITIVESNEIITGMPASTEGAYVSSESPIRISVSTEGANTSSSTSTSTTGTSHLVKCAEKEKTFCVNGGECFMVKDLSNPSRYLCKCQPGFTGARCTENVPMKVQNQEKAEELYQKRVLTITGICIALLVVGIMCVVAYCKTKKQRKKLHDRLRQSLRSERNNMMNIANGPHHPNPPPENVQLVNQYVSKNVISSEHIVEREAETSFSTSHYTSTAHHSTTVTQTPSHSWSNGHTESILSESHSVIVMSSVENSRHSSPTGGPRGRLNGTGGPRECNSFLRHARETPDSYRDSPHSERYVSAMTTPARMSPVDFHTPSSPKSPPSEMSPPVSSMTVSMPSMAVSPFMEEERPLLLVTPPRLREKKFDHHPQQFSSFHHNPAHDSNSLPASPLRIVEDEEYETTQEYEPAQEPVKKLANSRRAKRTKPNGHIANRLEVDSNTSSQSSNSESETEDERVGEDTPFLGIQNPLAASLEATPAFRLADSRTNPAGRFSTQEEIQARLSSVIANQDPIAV
Sequence of Neurogenic locus notch homolog protein 2 (Homo sapiens) (Q04721 whole entry, looked up, canonical isoform): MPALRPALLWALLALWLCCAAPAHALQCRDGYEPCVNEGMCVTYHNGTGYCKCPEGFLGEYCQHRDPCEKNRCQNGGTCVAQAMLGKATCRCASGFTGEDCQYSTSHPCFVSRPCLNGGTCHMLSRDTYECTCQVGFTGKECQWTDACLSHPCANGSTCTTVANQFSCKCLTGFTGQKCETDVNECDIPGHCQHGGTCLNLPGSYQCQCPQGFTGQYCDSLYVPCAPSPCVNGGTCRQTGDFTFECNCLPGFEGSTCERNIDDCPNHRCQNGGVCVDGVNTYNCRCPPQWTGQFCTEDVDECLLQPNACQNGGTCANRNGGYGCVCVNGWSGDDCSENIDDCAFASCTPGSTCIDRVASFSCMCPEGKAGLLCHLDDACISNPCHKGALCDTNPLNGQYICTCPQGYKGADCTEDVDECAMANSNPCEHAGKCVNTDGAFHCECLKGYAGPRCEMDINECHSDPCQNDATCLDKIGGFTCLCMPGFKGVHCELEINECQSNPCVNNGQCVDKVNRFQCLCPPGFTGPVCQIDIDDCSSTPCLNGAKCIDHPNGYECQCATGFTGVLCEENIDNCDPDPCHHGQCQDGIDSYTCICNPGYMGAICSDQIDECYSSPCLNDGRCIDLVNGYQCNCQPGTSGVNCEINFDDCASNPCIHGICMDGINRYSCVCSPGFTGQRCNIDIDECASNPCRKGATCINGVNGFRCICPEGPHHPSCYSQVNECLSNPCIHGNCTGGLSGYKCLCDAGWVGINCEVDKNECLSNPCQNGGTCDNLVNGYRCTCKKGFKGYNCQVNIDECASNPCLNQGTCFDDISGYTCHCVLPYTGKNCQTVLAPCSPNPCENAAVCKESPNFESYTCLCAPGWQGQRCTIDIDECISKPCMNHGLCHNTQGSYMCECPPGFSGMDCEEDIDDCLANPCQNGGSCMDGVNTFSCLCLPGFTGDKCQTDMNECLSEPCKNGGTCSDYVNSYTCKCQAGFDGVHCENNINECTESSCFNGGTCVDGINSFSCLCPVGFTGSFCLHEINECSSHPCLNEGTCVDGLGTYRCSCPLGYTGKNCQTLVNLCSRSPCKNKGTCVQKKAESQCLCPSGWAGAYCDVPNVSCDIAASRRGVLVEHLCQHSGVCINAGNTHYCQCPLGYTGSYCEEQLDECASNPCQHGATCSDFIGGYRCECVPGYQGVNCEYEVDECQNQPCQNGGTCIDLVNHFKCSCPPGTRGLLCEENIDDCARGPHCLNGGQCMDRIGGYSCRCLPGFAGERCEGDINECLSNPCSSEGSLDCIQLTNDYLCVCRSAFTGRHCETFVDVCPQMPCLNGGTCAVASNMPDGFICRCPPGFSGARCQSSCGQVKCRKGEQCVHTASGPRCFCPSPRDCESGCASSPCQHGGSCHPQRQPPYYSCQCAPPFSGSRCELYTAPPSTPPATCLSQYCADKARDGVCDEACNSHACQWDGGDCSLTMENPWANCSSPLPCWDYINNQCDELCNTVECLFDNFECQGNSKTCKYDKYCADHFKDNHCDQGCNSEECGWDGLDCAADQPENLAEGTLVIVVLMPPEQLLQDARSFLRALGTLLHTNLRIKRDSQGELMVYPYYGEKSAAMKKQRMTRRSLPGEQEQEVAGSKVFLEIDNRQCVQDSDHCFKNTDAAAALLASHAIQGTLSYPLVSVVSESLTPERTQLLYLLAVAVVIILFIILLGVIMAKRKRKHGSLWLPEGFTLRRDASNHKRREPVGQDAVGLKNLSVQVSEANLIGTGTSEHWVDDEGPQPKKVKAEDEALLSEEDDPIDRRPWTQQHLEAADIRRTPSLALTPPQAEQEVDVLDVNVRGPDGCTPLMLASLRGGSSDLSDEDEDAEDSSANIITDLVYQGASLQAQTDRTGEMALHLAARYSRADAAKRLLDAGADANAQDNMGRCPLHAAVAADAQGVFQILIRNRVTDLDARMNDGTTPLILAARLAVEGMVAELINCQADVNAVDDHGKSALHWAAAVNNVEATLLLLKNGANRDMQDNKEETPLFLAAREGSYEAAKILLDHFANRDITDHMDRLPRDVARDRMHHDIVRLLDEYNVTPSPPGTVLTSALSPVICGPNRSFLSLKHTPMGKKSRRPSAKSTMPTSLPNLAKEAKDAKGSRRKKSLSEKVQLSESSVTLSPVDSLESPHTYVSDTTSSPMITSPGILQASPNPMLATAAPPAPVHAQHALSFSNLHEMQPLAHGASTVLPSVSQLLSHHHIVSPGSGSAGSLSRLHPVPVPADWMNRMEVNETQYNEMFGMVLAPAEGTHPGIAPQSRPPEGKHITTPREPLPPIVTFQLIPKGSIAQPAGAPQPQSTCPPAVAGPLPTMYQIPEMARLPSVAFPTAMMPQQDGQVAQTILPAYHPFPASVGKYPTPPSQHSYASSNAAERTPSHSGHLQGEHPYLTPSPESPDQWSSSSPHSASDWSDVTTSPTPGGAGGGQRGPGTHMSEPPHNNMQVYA

CCCC[C@@H]1C[C@H]1[C@@H](NC(=O)c1ccco1)c1ccccc1C(F)(F)F
composite z-score [1]: 2.82
composite z-score [2]: -0.108
composite z-score [3]: 0.806
composite z-score [4]: 0.0033
composite z-score [5]: 0.967
composite z-score [6]: 0.382
composite z-score [7]: -0.226
z-score [8]: 0.792 (inactive)
composite z-score [9]: 2.87
composite z-score [10]: 3.61

CCS[C@H]1[C@@H](C(=O)O)[C@H](c2ccc(C)cc2)N(S(=O)(=O)c2ccc(C)cc2)[C@@H]1CC
composite z-score [1]: -0.21
composite z-score [2]: -0.0564
composite z-score [3]: 0.0288
composite z-score [4]: 1.1
composite z-score [5]: 1.36
composite z-score [6]: 1.84
composite z-score [7]: 1.36
z-score [8]: -3.15 (inactive)
composite z-score [9]: 1.56
composite z-score [10]: 0.201

O=C(NC1CC1)[C@@H]1c2ccccc2C(=O)N(Cc2ccccc2Cl)[C@H]1c1ccc(CO)cc1
composite z-score [1]: -0.255
composite z-score [2]: 0.256
composite z-score [3]: -0.104
composite z-score [4]: 0.486
composite z-score [5]: 0.532
composite z-score [6]: 0.93
composite z-score [7]: 1.32
z-score [8]: -2.22 (inactive)
composite z-score [9]: 0.882
composite z-score [10]: -0.15

O=C1c2ccccc2[C@](Cc2ccccc2I)(C(=O)NCC(F)(F)F)[C@H](c2ccc(CO)cc2)N1Cc1ccccc1Cl
composite z-score [1]: -0.266
composite z-score [2]: 0.0347
composite z-score [3]: 0.0069
composite z-score [4]: 0.106
composite z-score [5]: 0.95
composite z-score [6]: 1.74
composite z-score [7]: 1.28
z-score [8]: -1.05 (inactive)
composite z-score [9]: 0.748
composite z-score [10]: 0.0373

OCCCC1=CC(c2cccs2)N(Cc2cc3c(cc2Br)OCO3)CC1 (stereo not given)
composite z-score [1]: 0.235
composite z-score [2]: 0.457
composite z-score [3]: -0.124
composite z-score [4]: -0.0316
composite z-score [5]: -0.242
composite z-score [6]: 0.775
composite z-score [7]: 1.04
z-score [8]: -1.86 (inactive)
composite z-score [9]: -0.0026
composite z-score [10]: -0.206

CO[C@H]1O[C@H](CO)[C@@H](OC(=O)Nc2ccccc2)[C@H](OC(=O)Nc2ccccc2)[C@@H]1OC(=O)Nc1ccccc1
composite z-score [1]: -0.29
composite z-score [2]: 0.692
composite z-score [3]: 0.205
composite z-score [4]: 0.784
composite z-score [5]: 1.3
composite z-score [6]: 1.45
composite z-score [7]: 1.37
z-score [8]: 1.89 (inactive)
composite z-score [9]: 1.05
composite z-score [10]: -0.546

Cc1ccc(S[C@]2(C(=O)NCCCN(C)C)CC(=O)N(Cc3cc(C(F)(F)F)cc(C(F)(F)F)c3)[C@@H]2c2ccc(CO)cc2I)cc1
composite z-score [1]: 0.746
composite z-score [2]: 0.0752
composite z-score [3]: -0.0894
composite z-score [4]: -0.21
composite z-score [5]: -1.21
composite z-score [6]: 2.07
composite z-score [7]: 0.634
z-score [8]: 0.452 (inactive)
composite z-score [9]: -0.191
composite z-score [10]: -0.0994

CCCCCN1CC=CC23O[C@@H]4/C=C\CCC(C)OC(=O)C4[C@H]2C(=O)N(C(C)CO)[C@@H]3C1=O (stereo not given in full)
composite z-score [1]: -0.411
composite z-score [2]: -1.14
composite z-score [3]: -0.164
composite z-score [4]: -0.043
composite z-score [5]: -0.602
composite z-score [6]: 0.946
composite z-score [7]: 0.38
z-score [8]: -1.32 (inactive)
composite z-score [9]: -0.258
composite z-score [10]: -0.268

COC(=O)[C@@]1(Cc2ccc(OC)cc2)[C@H]2c3cc(C(=O)N(C)C)n(Cc4ccc(S(C)(=O)=O)cc4)c3C[C@H]2CN1C(=O)c1ccccc1
composite z-score [1]: 1.12
composite z-score [2]: 0.325
composite z-score [3]: 0.27
composite z-score [4]: 0.178
composite z-score [5]: 1.24
composite z-score [6]: 1.64
composite z-score [7]: 1.31
z-score [8]: -1.49 (inactive)
composite z-score [9]: 1.46
composite z-score [10]: 0.296

COCCOC(=O)N1C(=O)[C@@]2(c3cc(C#CCCO)ccc31)[C@H](C(N)=O)[C@H]1C(=O)O[C@H](c3ccccc3)[C@H](c3ccccc3)N1[C@@H]2c1ccc(O)cc1
composite z-score [1]: -0.025
composite z-score [2]: -0.283
composite z-score [3]: -0.0145
composite z-score [4]: 0.413
composite z-score [5]: -0.242
composite z-score [6]: 0.298
composite z-score [7]: 0.171
z-score [8]: 0.663 (inactive)
composite z-score [9]: -0.0464
composite z-score [10]: -0.202

CC(C)C(=C=CC[C@H](O)c1ccc(OCCO)cc1)CCO
composite z-score [1]: -0.0762
composite z-score [2]: 0.887
composite z-score [3]: -0.1
composite z-score [4]: 0.904
composite z-score [5]: 0.255
composite z-score [6]: 1.69
composite z-score [7]: 0.895
z-score [8]: 0.305 (inactive)
composite z-score [9]: 0.326
composite z-score [10]: -0.0994

COCCOC(=O)N1C(=O)[C@@]2(c3cc(C#CCC(C(=O)OC)C(=O)OC)ccc31)[C@H](c1ccccc1OCCO)N1[C@H](c3ccccc3)[C@H](c3ccccc3)OC(=O)[C@H]1[C@@H]2C(=O)NC[C@H](O)c1ccccc1
composite z-score [1]: -0.0494
composite z-score [2]: 0.114
composite z-score [3]: -0.117
composite z-score [4]: 0.791
composite z-score [5]: 0.961
composite z-score [6]: 1.27
composite z-score [7]: 1.15
z-score [8]: -0.923 (inactive)
composite z-score [9]: 0.357
composite z-score [10]: 0.152

COc1cc2c(cc1OC)CN(C(=O)[C@H]1[C@@H]3C(=O)O[C@@H](c4ccccc4)[C@@H](c4ccccc4)N3[C@@H](c3ccc(O)cc3)[C@]13C(=O)Nc1ccc(C#CCCO)cc13)CC2
composite z-score [1]: 0.0257
composite z-score [2]: 0.322
composite z-score [3]: -0.0659
composite z-score [4]: 0.519
composite z-score [5]: 0.0774
composite z-score [6]: 1.63
composite z-score [7]: 1.28
z-score [8]: -0.845 (inactive)
composite z-score [9]: -0.0227
composite z-score [10]: -0.125

O=C1c2ccccc2[C@](Cc2ccccc2I)(C(=O)NCCN2CCOCC2)[C@H](c2ccc(CO)cc2)N1Cc1ccccc1Cl
composite z-score [1]: 0.118
composite z-score [2]: 0.469
composite z-score [3]: 0.07
composite z-score [4]: 0.915
composite z-score [5]: 1.13
composite z-score [6]: 1.24
composite z-score [7]: 1.29
z-score [8]: -1.96 (inactive)
composite z-score [9]: 0.511
composite z-score [10]: 0.0274

O=C1C[C@@](C(=O)NCC(F)(F)F)(c2ccc([N+](=O)[O-])cc2)[C@@H](c2ccc(CO)cc2I)N1C1CCCCC1
composite z-score [1]: -0.0205
composite z-score [2]: 0.95
composite z-score [3]: -0.0257
composite z-score [4]: 0.19
composite z-score [5]: 1.46
composite z-score [6]: 0.811
composite z-score [7]: 1.24
z-score [8]: 0.467 (inactive)
composite z-score [9]: 0.414
composite z-score [10]: -0.0994
